# According to PubChem BioAssay (NCI):
# The panel holds about 83,000 compounds, 20% with a hit somewhere; the sample as a whole holds those more often.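 Assay: single dose, 48 h. Readout: percent growth (0 = no net growth; negative = cell death). Active: <10.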 A number with no mark means an inactive call. Calls of active or inactive are those of the source.
# Experiments:
# Test in all cases: NCI-60 one-dose screen, 48 h (100 = growth as untreated, 0 = no growth, -100 = all killed)
# Conditions in all cases: 10 µM unless noted
# [1] = test system: HCT-15 colon
# [2] = test system: HT29 colon
# [3] = test system: SNB-75 CNS
# [4] = test system: SNB-19 CNS
# [5] = test system: U251 CNS
# [6] = test system: PC-3 prostate
# [7] = test system: SK-MEL-5 melanoma
# [8] = test system: UACC-62 melanoma
# [9] = test system: LOX IMVI melanoma
# [10] = test system: SK-MEL-28 melanoma
# [11] = test system: SK-MEL-2 melanoma
# [12] = test system: EKVX NSCLC
# [13] = test system: SN12C renal
# [14] = test system: UO-31 renal
# [15] = test system: TK-10 renal
# [16] = test system: ACHN renal
# [17] = test system: CAKI-1 renal
# [18] = test system: CCRF-CEM leukemia
# [19] = test system: MOLT-4 leukemia
SMILES,growth [1],growth [2],growth [3],growth [4],growth [5],growth [6],growth [7],growth [8],growth [9],growth [10],growth [11],growth [12],growth [13],growth [14],growth [15],growth [16],growth [17],growth [18],growth [19]
NCCCCCCNc1cc(-c2cccc(OC(F)(F)F)c2)nc2ccc(N3CCCC3)cc12,-54.2% (active),-2.69% (active),-32.4% (active),16.5%,-59% (active),-5.66% (active),-98.4% (active),-56.9% (active),-93.6% (active),-83.4% (active),-63.6% (active),65.4%,-20.1% (active),-91.5% (active),-44.4% (active),-16.6% (active),-45.9% (active),-32.2% (active),-20.7% (active)
CC(=O)Nc1ccc(-c2ccc3c(c2)NC(=O)/C3=C\c2ccc[nH]2)cc1,92.6%,90.6%,111%,104%,86.6%,97.8%,100%,105%,84.2%,116%,96%,49.5%,94.6%,38.8%,70.2%,69.5%,78.1%,94.8%,87.3%
C=C(C)[C@@H]1CC[C@]2(C(=O)N3CCN(C)CC3)CC[C@]3(C)[C@H](CC[C@@H]4[C@@]5(C)CC[C@H](O)C(C)(C)[C@@H]5CC[C@]43C)[C@@H]12,-83.9% (active),-90.4% (active),-93.2% (active),-52% (active),-84.8% (active),-70.7% (active),-67.7% (active),-82.9% (active),-80.9% (active),-85.1% (active),61.8%,92.5%,-74.2% (active),-86.1% (active),-93.3% (active),-92% (active),-84% (active),-36.6% (active),-35.7% (active)
Cc1cccc(NC(=O)Nc2ccc(-n3cnc4cc(-c5ccc(O)cc5)ccc43)cc2)c1,18.8%,28.4%,69.2%,28%,26.5%,31.2%,14.4%,27.3%,30.6%,44%,18.1%,35.8%,23%,27.2%,21.8%,16.1%,35%,17.8%,13.1%
COc1cccc(-c2cc(C(=O)Nc3ccc(/C=C/c4ccc(OC5CCN(C)CC5)cc4)cc3)ccc2OC)c1,-61.8% (active),-60.1% (active),-50.3% (active),-11.1% (active),-92.6% (active),8.53% (active),96%,69.6%,-86.9% (active),41.7%,98.5%,27.2%,-78.3% (active),37.7%,1.81% (active),60.1%,109%,-10.8% (active),-36.4% (active)
CCC(=O)Oc1ccc(/C(=C(\C)c2ccccc2)c2ccc(OCCN3CCCCC3)cc2)cc1,58.6%,8.78% (active),96.5%,85%,68.4%,72.8%,82.5%,88.5%,81%,71.2%,92.1%,87.1%,79.7%,64.3%,84.2%,102%,87.8%,84.9%,60.8%
COc1cc2oc(-c3cccc(C(=O)Nc4ccc5c(c4)OCO5)c3)cc(=O)c2c(O)c1OC,93.6%,76.3%,84.6%,72.1%,55.8%,72.3%,84%,81.4%,88.2%,89.8%,89.9%,87%,68.7%,82.1%,98.6%,75.3%,76.9%,97.2%,101%
CN(C)c1ccc(C2C(C#N)=C(/N=C/c3ccccc3)Oc3c2ccc2ccccc32)cc1 (centres undefined),48%,69.9%,-0.718% (active),74.2%,74.8%,50.7%,71.5%,49.2%,54.6%,80.1%,70.8%,73.4%,78%,50.6%,144%,71.6%,20.7%,66.7%,67.7%
C=C1C(=O)O[C@H]2[C@H]1CC/C(COC(=O)NCc1c[nH]c3ccc(Br)cc13)=C\CC[C@@]1(C)O[C@@H]21,-70.2% (active),-76.6% (active),-5.16% (active),40.2%,3.96% (active),15.4%,-27.1% (active),-63% (active),-82% (active),-33.5% (active),1.8% (active),-16.5% (active),-43.2% (active),-98.3% (active),-68.7% (active),-71.2% (active),-92.8% (active),-13.1% (active),-2.46% (active)
Cn1ccnc1C(=O)/C=C/c1ccc(CC(=O)Nc2ccc(Cl)cc2)cc1,5.48% (active),3.03% (active),11.8%,6.66% (active),6.28% (active),32.7%,33.3%,35%,13.1%,70.9%,89.7%,40.6%,2.21% (active),23.3%,27%,49.8%,34.7%,4.18% (active),5.64% (active)
O=C(CCN1CCCC1)Nc1ccc2c(Nc3ccc(Br)cc3)c3ccccc3nc2c1,-73.9% (active),1.67% (active),37.3%,-0.557% (active),-51% (active),4.09% (active),31.7%,77.8%,-92.4% (active),-28.6% (active),97.1%,59.5%,30%,-96.8% (active),-36.1% (active),29.4%,15.3%,-15.6% (active),-33.8% (active)
O=C1Nc2ccccc2/C1=C\c1c(-c2ccccc2)nc2ccccn12,29.3%,21.8%,38.5%,55.8%,62.9%,49.9%,17.3%,33.4%,37.1%,58.6%,52.5%,53.1%,46.1%,48.2%,84.4%,40.9%,39.2%,37.9%,9.8% (active)
O=C(CCN1CCCC1)Nc1ccc2c(NCc3ccccc3)c3ccccc3nc2c1,20.6%,3.9% (active),-15.4% (active),5.52% (active),1.05% (active),-4.59% (active),17.2%,-16.1% (active),-45.6% (active),32.1%,-1.81% (active),4.75% (active),-5.99% (active),1.35% (active),1.15% (active),9.88% (active),5.35% (active),-23.6% (active),-17.5% (active)
Cc1cc2c(c(C)c1Cl)C(=O)/C(=C/c1ccc(O)c(O)c1)O2,106%,106%,99%,99.2%,85.4%,100%,100%,88.8%,93.7%,105%,104%,98.7%,92.1%,72.2%,119%,92.7%,90.6%,101%,108%
N/C(=N\C(N)=N\c1nc2ccccc2s1)c1cccc(Cl)c1,32.1%,95.1%,95.2%,97.1%,48.3%,45%,104%,86.2%,44.1%,104%,100%,83.3%,38.5%,33.2%,111%,75.5%,33.2%,73.3%,72.5%
O=C1c2ccc3c4c(ccc(c24)C(=O)N1CCCNCc1ccccc1Cl)C(=O)N(CCCNCc1ccccc1Cl)C3=O,-46% (active),-42.5% (active),-97.9% (active),-76.9% (active),-52.8% (active),-37.7% (active),-96.6% (active),-59.5% (active),-53.7% (active),-92.2% (active),-60.6% (active),-46.7% (active),-87.1% (active),-35% (active),-54.9% (active),-39.3% (active),-12.6% (active),-15.5% (active),-24.4% (active)
